# Counter-ions that a name gives are not always drawn. ± gives the standard deviation of the averaged measurements.
# Experiments:
# [1] = tested on: Saccharomyces cerevisiae BY4741 SeMeCo community; experiment: mean cell size (pixel area) (pixels); higher = larger cells; conditions: 10 µM; 24 h; SM minimal medium
# In short: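 Drug was acoustically predosed into 384-well plates to a final 10 µM in SM medium, and each well received 70 µl of Saccharomyces cerevisiae BY4741 diluted to OD600 = 0.3 from an overnight preculture at OD600 = 1.0. This four-plasmid fluorescent community carries one fluorescent marker per plasmid, and each plasmid complements one auxotrophy. After 24 h, the cells were fixed with paraformaldehyde and imaged by automated confocal microscopy, and Harmony analysis yielded mean cell pixel area per well. Each value is averaged over 3 replicates. Same SeMeCo high-content imaging drug screen: Selleck FDA-approved drugs at 10 µM, 24 h in SM medium, 384-well plates, 3 replicates.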
# [2] = tested on: Saccharomyces cerevisiae BY4741 SeMeCo community; experiment: z-score of prototroph abundance vs DMSO median; higher = larger share of this subpopulation than in DMSO controls; conditions: 10 µM; 24 h; SM minimal medium; subpopulation (auxotrophy): Prototroph
# In short: (§1)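 A Saccharomyces cerevisiae BY4741 community carried four plasmids, each restoring one auxotrophy and encoding a distinct fluorescent protein. It was pre-grown overnight to OD600 1.0, diluted to 0.3, and 70 µl was added to 384-well plates acoustically predosed with library drugs (10 µM final), then grown 24 h in minimal SM medium. Cells were paraformaldehyde-fixed and imaged by automated confocal microscopy, with single-auxotroph fluorescent strains setting thresholds and autofluorescence correction. Each subpopulation's abundance was scored as a z-score against the vehicle-well median.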
# [3] = tested on: Saccharomyces cerevisiae BY4741 SeMeCo community; experiment: z-score of subpopulation abundance vs DMSO median, subpopulation auxotrophic for U; higher = larger share of this subpopulation than in DMSO controls; conditions: 10 µM; 24 h; SM minimal medium; subpopulation (auxotrophy): U
# In short: as §1
# [4] = tested on: Saccharomyces cerevisiae BY4741 SeMeCo community; experiment: z-score of subpopulation abundance vs DMSO median, subpopulation auxotrophic for H; higher = larger share of this subpopulation than in DMSO controls; conditions: 10 µM; 24 h; SM minimal medium; subpopulation (auxotrophy): H
# In short: as §1
# [5] = tested on: Saccharomyces cerevisiae BY4741 SeMeCo community; experiment: z-score of subpopulation abundance vs DMSO median, subpopulation auxotrophic for LU; higher = larger share of this subpopulation than in DMSO controls; conditions: 10 µM; 24 h; SM minimal medium; subpopulation (auxotrophy): LU
# In short: as §1
# [6] = tested on: Saccharomyces cerevisiae BY4741 SeMeCo community; experiment: z-score of subpopulation abundance vs DMSO median, subpopulation auxotrophic for HM; higher = larger share of this subpopulation than in DMSO controls; conditions: 10 µM; 24 h; SM minimal medium; subpopulation (auxotrophy): HM
# In short: as §1
# [7] = tested on: Saccharomyces cerevisiae BY4741 SeMeCo community; experiment: z-score of subpopulation abundance vs DMSO median, subpopulation auxotrophic for HU; higher = larger share of this subpopulation than in DMSO controls; conditions: 10 µM; 24 h; SM minimal medium; subpopulation (auxotrophy): HU
# In short: as §1
# [8] = tested on: Saccharomyces cerevisiae BY4741 SeMeCo community; experiment: z-score of subpopulation abundance vs DMSO median, subpopulation auxotrophic for UM; higher = larger share of this subpopulation than in DMSO controls; conditions: 10 µM; 24 h; SM minimal medium; subpopulation (auxotrophy): UM
# In short: as §1
# [9] = tested on: Saccharomyces cerevisiae BY4741 SeMeCo community; experiment: z-score of subpopulation abundance vs DMSO median, subpopulation auxotrophic for HLU; higher = larger share of this subpopulation than in DMSO controls; conditions: 10 µM; 24 h; SM minimal medium; subpopulation (auxotrophy): HLU
# In short: as §1
# [10] = tested on: Saccharomyces cerevisiae BY4741 SeMeCo community; experiment: z-score of subpopulation abundance vs DMSO median, subpopulation auxotrophic for HUM; higher = larger share of this subpopulation than in DMSO controls; conditions: 10 µM; 24 h; SM minimal medium; subpopulation (auxotrophy): HUM
# In short: as §1
# [11] = tested on: Saccharomyces cerevisiae BY4741 SeMeCo community; experiment: z-score of subpopulation abundance vs DMSO median, subpopulation auxotrophic for HLUM; higher = larger share of this subpopulation than in DMSO controls; conditions: 10 µM; 24 h; SM minimal medium; subpopulation (auxotrophy): HLUM
# In short: as §1
# [12] = tested on: Saccharomyces cerevisiae BY4741 SeMeCo community; experiment: z-score of subpopulation abundance vs DMSO median, subpopulation auxotrophic for L; higher = larger share of this subpopulation than in DMSO controls; conditions: 10 µM; 24 h; SM minimal medium; subpopulation (auxotrophy): L
# In short: as §1
# [13] = tested on: Saccharomyces cerevisiae BY4741 SeMeCo community; experiment: z-score of subpopulation abundance vs DMSO median, subpopulation auxotrophic for LM; higher = larger share of this subpopulation than in DMSO controls; conditions: 10 µM; 24 h; SM minimal medium; subpopulation (auxotrophy): LM
# In short: as §1
# [14] = tested on: Saccharomyces cerevisiae BY4741 SeMeCo community; experiment: z-score of subpopulation abundance vs DMSO median, subpopulation auxotrophic for HL; higher = larger share of this subpopulation than in DMSO controls; conditions: 10 µM; 24 h; SM minimal medium; subpopulation (auxotrophy): HL
# In short: as §1
# [15] = tested on: Saccharomyces cerevisiae BY4741 SeMeCo community; experiment: z-score of subpopulation abundance vs DMSO median, subpopulation auxotrophic for LUM; higher = larger share of this subpopulation than in DMSO controls; conditions: 10 µM; 24 h; SM minimal medium; subpopulation (auxotrophy): LUM
# In short: as §1
# [16] = tested on: Saccharomyces cerevisiae BY4741 SeMeCo community; experiment: z-score of subpopulation abundance vs DMSO median, subpopulation auxotrophic for HLM; higher = larger share of this subpopulation than in DMSO controls; conditions: 10 µM; 24 h; SM minimal medium; subpopulation (auxotrophy): HLM
# In short: as §1
SMILES,mean cell size [1],z-score of prototroph abundance [2],z-score of subpopulation abundance [3],z-score of subpopulation abundance [4],z-score of subpopulation abundance [5],z-score of subpopulation abundance [6],z-score of subpopulation abundance [7],z-score of subpopulation abundance [8],z-score of subpopulation abundance [9],z-score of subpopulation abundance [10],z-score of subpopulation abundance [11],z-score of subpopulation abundance [12],z-score of subpopulation abundance [13],z-score of subpopulation abundance [14],z-score of subpopulation abundance [15],z-score of subpopulation abundance [16]
O=C1C(N(CO)C(=O)NCO)N(CO)C(=O)N1CO (stereo not given) [Diazolidinyl urea],12.1 ± 0.16,1.06,-0.26,-0.72,0.3,-1.17,-0.75,-0.82,0.05,-0.76,0.51,,,,,
CC[C@@]1(O)C(=O)OCc2c1cc1n(c2=O)Cc2cc3cc(O)ccc3nc2-1 [(S)-10-Hydroxycamptothecin],12.41 ± 0.077,0.14,-1.66,0.82,-0.98,0.81,-1.09,,0.14,-0.24,-0.28,1.09,1.48,0.62,0.42,
CC1(C)S[C@@H]2[C@H](NC(=O)[C@H](N)c3ccc(O)cc3)C(=O)N2[C@H]1C(=O)O [Amoxicillin Sodium],12.5 ± 0.31,0.37,-0.06,,-0.7,-0.22,-0.71,-0.03,-0.65,-0.13,-0.2,-0.33,-1.17,-1.14,-0.05,
CC(C(=O)O)c1ccc2c(c1)CC(=O)c1ccccc1S2 (stereo not given) [Zaltoprofen],12.82 ± 0.12,0.63,0.2,0.04,-0.2,,-0.7,-1.01,-0.03,,-0.59,,-0.57,-0.14,-0.71,0.64
COc1ccc(CC2c3cc(OC)c(OC)cc3CC[N+]2(C)CCC(=O)OCCCCCOC(=O)CC[N+]2(C)CCc3cc(OC)c(OC)cc3C2Cc2ccc(OC)c(OC)c2)cc1OC (stereo not given) [Atracurium Besylate],12.4 ± 0.24,-0.17,-0.48,0.57,0.39,0.41,0.23,-0.21,0.55,0.71,-0.07,1.52,0.79,1.4,,
CC/C=C(\C(=O)N[C@@H]1C(=O)N2C(C(=O)OCOC(=O)C(C)(C)C)=C(COC(N)=O)CS[C@H]12)c1csc(N)n1 [Cefcapene Pivoxil Hydrochloride],12.3 ± 0.31,-1.27,0.38,1.15,0.9,1.27,1,0.67,-0.22,1.18,0.1,,0.55,0.18,0.63,0.64
CC/C(=C(/CC)c1ccc(O)cc1)c1ccc(O)cc1 [Diethylstilbestrol],12.85 ± 0.035,1.5,-1.17,0.17,-1.48,-0.17,-1.29,-1.59,-1.06,,-1.31,,-0.03,-0.25,-1.01,-0.67

# Reference: the supplement of paper PMC8975748
